# Unmarked numbers belong to inactive results.
# How the values were obtained:
# Assay in all cases: CellTox Green cytotoxicity fluorescence relative to DMSO vehicle (fold of vehicle RFU); higher = more cell death (loss of membrane integrity), active = 2 or more
# CMK = system: CMK
# Procedure, shortened: (§1)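 Single compounds from the Selleckchem apoptosis library were applied at final 0.01, 0.1 and 1 µM (0.1% DMSO vehicle) to MV4-11, CMK and Kasumi-1 cells seeded at 4.0 × 10^4 cells per well with CellTox Green reagent. After incubation at 37 °C, 5% CO2, fluorescence was read at 24, 48 and 72 h. Cytotoxicity, meaning loss of membrane integrity, is shown as fold of the DMSO vehicle signal.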
# Kasumi-1 = system: Kasumi-1
# Procedure, shortened: as §1
# MV4-11 = system: MV4-11
# Procedure, shortened: as §1
Compound,"CellTox Green cytotoxicity fluorescence (CMK; 0.01 µM, 24 h)","CellTox Green cytotoxicity fluorescence (CMK; 0.01 µM, 48 h)","CellTox Green cytotoxicity fluorescence (CMK; 0.01 µM, 72 h)","CellTox Green cytotoxicity fluorescence (CMK; 0.1 µM, 24 h)","CellTox Green cytotoxicity fluorescence (CMK; 0.1 µM, 48 h)","CellTox Green cytotoxicity fluorescence (CMK; 0.1 µM, 72 h)","CellTox Green cytotoxicity fluorescence (CMK; 1 µM, 24 h)","CellTox Green cytotoxicity fluorescence (CMK; 1 µM, 48 h)","CellTox Green cytotoxicity fluorescence (CMK; 1 µM, 72 h)","CellTox Green cytotoxicity fluorescence (Kasumi-1; 0.01 µM, 24 h)","CellTox Green cytotoxicity fluorescence (Kasumi-1; 0.01 µM, 48 h)","CellTox Green cytotoxicity fluorescence (Kasumi-1; 0.01 µM, 72 h)","CellTox Green cytotoxicity fluorescence (Kasumi-1; 0.1 µM, 24 h)","CellTox Green cytotoxicity fluorescence (Kasumi-1; 0.1 µM, 48 h)","CellTox Green cytotoxicity fluorescence (Kasumi-1; 0.1 µM, 72 h)","CellTox Green cytotoxicity fluorescence (Kasumi-1; 1 µM, 24 h)","CellTox Green cytotoxicity fluorescence (Kasumi-1; 1 µM, 48 h)","CellTox Green cytotoxicity fluorescence (Kasumi-1; 1 µM, 72 h)","CellTox Green cytotoxicity fluorescence (MV4-11; 0.01 µM, 24 h)","CellTox Green cytotoxicity fluorescence (MV4-11; 0.01 µM, 48 h)","CellTox Green cytotoxicity fluorescence (MV4-11; 0.01 µM, 72 h)","CellTox Green cytotoxicity fluorescence (MV4-11; 0.1 µM, 24 h)","CellTox Green cytotoxicity fluorescence (MV4-11; 0.1 µM, 48 h)","CellTox Green cytotoxicity fluorescence (MV4-11; 0.1 µM, 72 h)","CellTox Green cytotoxicity fluorescence (MV4-11; 1 µM, 24 h)","CellTox Green cytotoxicity fluorescence (MV4-11; 1 µM, 48 h)","CellTox Green cytotoxicity fluorescence (MV4-11; 1 µM, 72 h)"
Cc1nn(C)c(COc2ccc(N3CCN(S(=O)(=O)N(C)C)CC3)cc2)c1-c1cccc2c(CCCOc3cccc4ccccc34)c(C(=O)O)n(CCN3CCOCC3)c12,0.996,1,1,0.995,0.985,0.957,0.985,1.01,0.948,0.998,0.981,0.976,1.01,1.03,1.04,0.938,1.03,1.03,0.991,0.986,0.981,1.05,1.1,1.12,1.15,1.49,1.67
CN[C@@H](C)C(=O)N[C@H](C(=O)N1CCC[C@H]1C(=O)Nc1snnc1-c1ccccc1)C1CCCCC1,0.986,0.984,0.983,1.01,1,1.02,1.01,1.02,0.959,0.983,0.949,0.94,1.01,1.03,1.07,0.988,1.04,1.1,,,,,,,,,
CCCCCCCCCCCC1=C(O)C(=O)C=C(O)C1=O [Embelin],1.03,1.04,1.09,0.994,0.99,0.973,0.986,1.04,1.05,0.991,0.988,0.992,1.01,0.999,0.996,1.02,1.03,1.04,,,,,,,,,
Cn1cc(-c2ccc3c(c2)CCN3C(=O)Cc2cccc(C(F)(F)F)c2)c2c(N)ncnc21,0.971,0.966,0.935,0.981,0.987,0.978,0.972,1.01,0.913,1.07,1.03,1.02,1.01,1.05,1.07,0.955,1.02,1.08,0.987,0.984,0.979,0.986,0.981,0.977,1.05,1.34,1.77
COc1cc(C(=O)N2CCC(N3CCN(C)CC3)CC2)ccc1Nc1ncc2c(n1)N(C)c1ccccc1C(=O)N2C,0.941,0.923,0.891,0.97,0.967,0.941,1.16,1.89,1.71,1.05,1.01,1.01,0.99,0.983,1,1.03,1.33,1.61,,,,,,,,,
CC(=O)N1c2ccc(-c3ccc(C(=O)O)cc3)cc2[C@H](Nc2ccc(Cl)cc2)C[C@@H]1C,0.995,1.1,0.996,1.2,1.71,1.37,1.33,1.93,1.57,0.959,0.98,1.03,1.06,1.36,1.49,1.09,1.66,1.92,,,,,,,,,
COc1ccc(C2=N[C@@H](c3ccc(Cl)cc3)[C@@H](c3ccc(Cl)cc3)N2C(=O)N2CCNC(=O)C2)c(OC(C)C)c1 [Nutlin-3],0.981,0.982,0.971,1,1.01,1.03,1.02,1.01,1.03,1.02,1.01,0.998,0.977,0.977,0.959,1.01,1.01,1.05,0.981,1,0.995,0.991,0.999,1.03,1.01,1.24,1.46
N#CC(=Cc1ccc(-c2cc(Cl)ccc2Cl)o1)C(=O)Nc1cccc2ncccc12,0.949,0.938,0.947,0.993,0.99,0.992,1,1.05,1.03,1,0.958,0.958,0.998,0.979,0.979,0.939,0.916,0.917,,,,,,,,,
COc1ccc(CCNCc2ccc(OCc3ccc(Cl)nc3)c(OC)c2)cc1OC,0.968,0.978,0.979,0.96,0.955,0.961,0.94,0.968,0.996,0.943,0.942,0.931,0.953,0.936,0.949,0.975,0.987,0.979,,,,,,,,,
CN[C@@H](C)C(=O)N[C@H](C(=O)N1CCC[C@H]1c1nc(C(=O)c2ccc(F)cc2)cs1)C1CCCCC1,0.96,0.958,0.993,0.965,0.981,1.03,0.964,0.991,0.981,0.997,0.955,0.955,0.998,1.02,1.04,1.03,1.1,1.17,,,,,,,,,
Nc1nc(F)nc2c1ncn2[C@@H]1O[C@H](CO)[C@@H](O)[C@@H]1O [Fludarabine],1,1,1,0.981,0.982,0.939,0.976,0.961,0.907,0.951,0.991,0.986,0.99,0.99,0.984,1.02,1.01,1.03,0.938,0.968,0.976,0.992,0.985,0.98,0.994,0.984,1.01
C=CCc1cccc(/C=N/NC(=O)CN2CCN(Cc3ccccc3)CC2)c1O,0.917,0.909,0.921,0.92,0.917,0.953,0.913,0.937,1.06,1,0.934,0.93,0.918,0.918,0.918,0.916,0.914,0.892,0.974,0.955,0.955,0.95,0.951,0.957,0.904,1.07,1.31
COC(=O)[C@H](CCSC)NC(=O)c1ccc(NC[C@@H](N)CS)cc1-c1ccccc1,0.934,0.924,0.941,0.896,0.897,0.941,0.938,0.978,1.04,0.974,0.922,0.926,0.932,0.927,0.924,0.941,0.973,0.997,0.942,0.936,0.953,0.947,0.943,0.932,0.927,0.931,0.944
Nc1cccc2c1C(=O)N(C1CCC(=O)NC1=O)C2=O (stereo unspecified) [Pomalidomide],1,0.988,0.953,1.01,1.01,0.952,1.03,1.04,0.984,0.992,0.996,0.983,1.01,0.998,0.985,1.01,1.02,1,,,,,,,,,
CNC(=O)c1ccc(Nc2ncc(C(F)(F)F)c(NCc3nccnc3N(C)S(C)(=O)=O)n2)cc1 [Defactinib],0.942,0.942,0.941,0.923,0.931,0.915,0.945,1.01,0.889,0.961,0.964,0.942,0.955,0.958,0.956,0.931,0.985,0.991,,,,,,,,,
C/C(=N\NC(=O)c1cccc(S(=O)(=O)N2CCOCC2)c1)c1cc(Cl)ccc1O,0.984,0.991,1.04,0.936,0.956,0.969,0.942,0.907,0.774,0.938,0.949,0.96,0.974,0.986,0.968,0.937,1.02,1.05,0.971,0.97,0.966,0.98,0.978,0.972,0.953,1.06,1.17
CC(C)(C)C[C@@H]1N[C@@H](C(=O)N[C@H]2CC[C@H](O)CC2)[C@H](c2cccc(Cl)c2F)[C@]12C(=O)Nc1cc(Cl)ccc12,0.996,1.03,1.05,0.963,0.971,0.947,1.02,1.04,1.01,1,0.996,1.03,0.991,0.994,1,0.906,1.02,1.04,,,,,,,,,
Cc1nc(Nc2ncc(C(=O)Nc3c(C)cccc3Cl)s2)cc(N2CCN(CCO)CC2)n1 [Dasatinib Monohydrate],1.01,1.02,1.07,1.02,1.04,0.987,1,1.05,1.09,1.03,1.09,1.13,1.02,1.15,1.23,0.928,1.13,1.24,,,,,,,,,
Nc1ccccc1NC(=O)c1cnccn1,0.987,0.99,0.976,0.967,0.987,1.02,0.965,1.02,1.11,0.967,0.96,0.904,0.988,0.995,0.988,0.932,1,1.06,,,,,,,,,
CC(C)[C@H](CO)Nc1nc(Nc2cccc(Cl)c2)c2ncn(C(C)C)c2n1 [Purvalanol A],0.988,1,1,0.992,1,0.965,0.987,1.02,1.02,0.997,0.989,0.974,0.983,0.965,0.974,0.928,0.948,0.923,1.01,1.02,1.03,1.03,1.04,1.04,1,1.06,1.07
COCC[n+]1c2c(n(Cc3cnccn3)c1C)C(=O)c1ccccc1C2=O [Sepantronium Bromide],0.916,0.91,0.922,0.955,1.02,0.927,1.06,1.53,1.41,1.02,1.03,1.11,1.08,1.41,1.57,1.5,2.08 (active),2.15 (active),,,,,,,,,
CC(C)c1ccccc1Cc1cc(C(=O)Nc2ccc(S(=O)(=O)c3ccccc3C(C)(C)C)cc2)c(O)c(O)c1O,0.947,0.942,0.932,0.932,0.922,0.947,0.924,1.51,1.6,0.977,0.911,0.915,0.951,0.94,0.932,0.94,0.909,0.919,0.952,0.952,0.957,0.956,0.944,0.945,0.933,1.16,1.84
O=C1NC(=NCc2cccs2)S/C1=C\c1ccc2ncccc2c1,1.02,1.04,1.07,0.996,1,0.991,1.03,1.09,1.08,0.99,0.991,0.96,1.01,1.04,1,1.02,1.01,1.01,0.976,0.968,0.981,0.997,0.979,0.955,1.05,1.12,1.15
CC(C)c1cc2c(N3CCN(C4=NCC(C)(C)S4)CC3)ncnc2s1 [MI-3 (Menin-MLL Inhibitor)],0.943,0.954,0.984,0.923,0.941,0.923,,,,0.955,0.967,0.974,0.987,1.01,0.966,,,,0.931,0.933,0.927,0.883,0.889,0.876,0.961,0.951,0.95
CN1CCN(Cc2ccc(Nc3ncc(Cl)c(Nc4ccccc4S(=O)(=O)N(C)C)n3)cc2)CC1,0.958,0.972,0.913,1.07,1.56,1.32,2.06 (active),2.42 (active),1.62,0.957,0.97,0.961,0.997,1.34,1.49,1.47,1.66,1.72,0.95,0.961,0.975,1.14,1.93,2.27 (active),1.42,2.4 (active),2.55 (active)
CCCCC(C=O)NC(=O)C(CC(C)C)NC(=O)C(CC(C)C)NC(C)=O (stereo unspecified),0.991,0.967,0.962,0.984,0.984,1.01,2.35 (active),3.65 (active),2.82 (active),1.01,0.993,0.999,1.01,1,1,1.03,1.11,1.16,0.985,1.01,1.01,1.01,1.02,1.01,1.16,2.16 (active),2.42 (active)
C[C@H]1Oc2cc(cnc2N)-c2c(nn(C)c2C#N)CN(C)C(=O)c2ccc(F)cc21,0.989,0.966,0.982,0.951,0.957,0.948,1,1.05,1.07,1.05,1.01,1.01,1.01,0.988,0.997,0.922,0.929,0.914,0.984,0.959,0.958,0.992,0.992,0.992,0.964,0.976,0.975

# — the supplement of paper PMC7595190
